Compound activity from PubChem BioAssay.
SW480 rerep: DNA re-replication induction in SW480 cells; SW480 DNA re-replication, Hoechst DNA content imaging, 48 h; AID 624297; hit rate 1.8% among 340,000; Potency, µM (series often up to 46.1 µM), for inactives: top-dose re-replication activation, hits mostly activators; further: potency means the concentration at half of the fitted maximal effect; % of control where 0% means no effect; nearly all actives have a fitted effect of over 55% in size
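SW480 cells exposed to compounds for 48 hr at 37 C, 5% CO2, then Hoechst-stained 40 min. Nuclear DNA content imaged by fluorescence scanning (405 nm excitation, 500-530 nm emission); re-replication scored as increased high-intensity nuclei.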
MCF10A rerep: DNA re-replication induction in MCF 10a cells; hit rate 2.9% among 350,000; MCF 10A DNA re-replication, Hoechst nuclear intensity, 48 h; Potency, µM (doses to about 46.1 µM), inactives show top-dose activity, positive = re-replication, usual class: activators; further: potency means the concentration at half of the fitted maximal effect; % of control where 0% means no effect; nearly all actives have a fitted effect of over 50% in size
D3 antag: antagonists of human D3 dopamine receptor; D3R cells, DiscoveRx beta-arrestin luminescence, antagonist mode; active compounds read low; AID 652054; P35462; hit rate 2.5% among 360,000; max response, negative = inhibition, %; in the data active means max response below about -50%; inconclusive means no clear call, values can overlap the other calls; further: on the % scale 0 is the no-effect control and ±100 the full control effect
Target sequence (P35462 whole entry, looked up): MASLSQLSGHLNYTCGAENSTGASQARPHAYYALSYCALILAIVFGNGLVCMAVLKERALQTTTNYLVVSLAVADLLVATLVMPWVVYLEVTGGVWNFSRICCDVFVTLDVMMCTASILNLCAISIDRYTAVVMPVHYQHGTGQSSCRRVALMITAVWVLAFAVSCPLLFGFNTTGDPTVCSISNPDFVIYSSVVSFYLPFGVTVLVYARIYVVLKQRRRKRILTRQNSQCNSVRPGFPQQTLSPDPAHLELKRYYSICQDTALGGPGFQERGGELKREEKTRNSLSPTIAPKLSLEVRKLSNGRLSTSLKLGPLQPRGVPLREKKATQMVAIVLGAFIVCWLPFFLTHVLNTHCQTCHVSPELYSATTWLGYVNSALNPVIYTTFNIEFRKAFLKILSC
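Cells plated overnight at 1500 cells/well, then exposed to library compounds with dopamine controls for 90 minutes at 37 degrees C. DiscoveRx reagent added for 30–60 minutes at room temperature; luminescence read, quantitative HTS format.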
KB-V1 MDR tox: KB-V1 MDR subline cytotoxicity | KB-V1 MDR cells viability, CellTiter-Glo, 72 h | Potency, µM (series often up to 46.1 µM), most hits filed as cytotoxic | hit rate 3.4% among 400,000; further: potency means the concentration at half of the fitted maximal effect; on the % scale 0 is the no-effect control and ±100 the full control effect; nearly all actives have a fitted effect of over 60% in size
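KB-V1 cells (P-gp-expressing MDR subline of KB-3-1) in phenol-red-free DMEM with 10% FBS were exposed to library compounds over a concentration series for 72 h at 37 degrees C. Viability read by CellTiter-Glo luminescence; concentration-effect curves fitted after normalization.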
KB-3-1 tox: KB-3-1 parental cell cytotoxicity | KB-3-1 viability, CellTiter-Glo ATP luminescence, 72 h | Potency, µM (titrated, usually from 46.1 µM), actives largely listed as cytotoxic | hit rate 1.4% among 400,000; further: potency means the concentration at half of the fitted maximal effect; on the % scale 0 is the no-effect control and ±100 the full control effect; nearly all actives have a fitted effect of over 60% in size
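Cytotoxicity measured as CellTiter-Glo luminescence after 72 h at 37 C. Compound titrations were pinned onto drug-naive KB-3-1 parental adenocarcinoma cells grown in DMEM with 10% FBS, and normalized data fitted to concentration-response curves.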
D3 ag: activates the human D3 dopamine receptor; D3R DiscoveRx beta-arrestin cells, luminescence, 90 min; hit rate 0.58% among 410,000; max activation, %; in the data active means max activation above about 30%; further: 0% is about no effect
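Agonist-mode cell screen: cells plated at 1500/well and incubated overnight at 37 °C, then exposed to library compounds for 90 min at 37 °C. Detection reagent was added for 30–60 min at room temperature, and luminescence was read.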
Active calls of the source: *; i = inactive; ? = inconclusive; . = no result shown; [ ] = dose if it differs, or a comment. Hits are enriched below; roughly 8.9% of the tested compounds scored in any of these assays. Unless noted, the call rests on the fitted dose curve; in most records, active means well fitted curve in the direction sought with a large enough effect; inconclusive means small, poorly fitted or top-dose-only effect, or another doubt; inactive means no such curve, though single readings can be large; an effect the other way counts as inactive or inconclusive.

SMILES	SW480 rerep	MCF10A rerep	D3 antag	KB-V1 MDR tox	KB-3-1 tox	D3 ag
Cc1nc2c3cccnc3nn2c(C)c1CCC(=O)NCc1ccccc1	.	.	.	i	i	-12.9
CCc1ccc(C2c3c(-c4cc(C)ccc4O)n[nH]c3C(=O)N2Cc2cccnc2)cc1 (centres undefined)	.	.	.	i	i	10.5
CN1CCN(S(=O)(=O)c2ccc(NC(=O)c3ccc(Br)o3)cc2)CC1	-5.1%	16.6%	8.8	9.2µM*	i	25.1
CCOC(=O)N1CCN(C(=O)/C(=C/c2ccc(Br)cc2)NC(=O)c2ccc(OC)cc2)CC1	-4.5%	2.6%	-8.4	18.4µM*	i	14.9
CC1(OC(=O)C2CCCC2)C(=O)C=C2C=C(c3ccsc3)N(C3CCCCC3)C=C2C1=O (centres undefined)	-11.9%	5.4%	-22.7	i	20.6µM*	-30.0
Cc1onc(-c2ccccc2)c1C(=O)Nc1nnc(C(C)C)s1	-18.5%	-0.8%	-1.4	i	i	6.0
CCCCn1c(CN(Cc2ccccc2)Cc2ccccc2)nc2c1c(=O)n(C)c(=O)n2C	-2.2%[9.22 µM]	?	5.5	?	?	4.9
C=CCn1c(SCc2ccc(C(=O)O)cc2)nc2sc(C)c(C)c2c1=O	-0.5%	-4.6%	2.4	i	i	-7.5
CC1CCN(c2c(NCc3ccc(C(=O)N4CCc5ccccc54)cc3)c(=O)c2=O)CC1	6.51µM*	3.66µM*	-6.8	i	1.64µM*	-4.5
O=C(NN=Cc1c(O)ccc2ccccc12)c1ccc2c(c1)OCO2	20.6µM*	11.6µM*	-24.7	?	?	-11.4
NS(=O)(=O)c1ccc(N=Nc2c[nH]c(=O)c(O)c2)cc1	?	?	-66.2*	i	i	-10.7
CC#CC[N+](C)(C)CCCCCCCC	-0.2%	3.7%	5.5	i	18.4µM*	2.3
CCn1nc(C)cc1C(=O)Sc1cccc(Cl)c1	0.1%	23.1µM*	-22.7	i	i	-12.4
O=c1c2c3c(sc2n(CCN2CCCC2)c(=O)n1Cc1ccco1)CCCCC3	?	14.2%	-63.9*	?	i	-10.2
O=C(NC1CCCCC1)c1ccc2c(c1)N(Cc1cccc(Cl)c1)C(=O)c1ccccc1S2=O (centres undefined)	.	.	.	.	.	-8.6
CCc1ccc(-n2nc(CO)c(C(=O)NCc3ccccn3)n2)cc1	.	.	.	.	.	-2.8
CCCNc1nc2c(c(=O)[nH]c(=O)n2C)n1CCCc1ccccc1	-14.5%	-7.3%	27.0	?	i	-1.2
CC(C)COC(=O)c1cccc2c1-c1ccccc1/C2=N\O	1.0%	18.4µM*	-27.6	i	i	2.4
COc1cc2c(cc1OC)C(C)N(C(=O)Nc1cc(C)cc(C)c1)CC2 (centres undefined)	?	3.66µM*	0.5	6.51µM*	?	3.2
CCCC(C(=O)NC1CCCC1)N(Cc1cccs1)C(=O)c1snc(C(N)=O)c1N (centres undefined)	-1.1%	-4.4%	0.4	2.31µM*	i	13.2
Cc1ccc(C)c(OCCn2cc(/C=C(\C#N)C(=O)NCc3ccco3)c3ccccc32)c1	?	?	-10.3	i	i	-2.8
Cc1cccc(C)c1-n1nnnc1C(c1ccnc2ccccc12)N1CCN(c2ccccc2F)CC1 (centres undefined)	.	.	-27.9	16.4µM*	?	-8.8
Cc1cccc(NC(=O)CCSc2nnc(Cc3ccccc3)o2)c1	-0.4%	0.6%	5.9	14.6µM*	i	-1.8
COc1ccccc1N1CCN(C(=O)CSc2nc3ccccc3nc2Cc2ccccc2)CC1	.	.	.	i	i	11.6
C=CCSc1ccccc1C(=O)Nc1ncn[nH]1	10.1%	-0.6%	-12.6	i	i	1.6
CCn1cc(C(=O)N2CCN(c3cccc(C(F)(F)F)c3)CC2)c2cc(OC)c(OC)cc2c1=O	.	.	.	i	i	-12.3
O=[N+]([O-])c1ccc(N2CCN(S(=O)(=O)c3ccc(Cl)c(Cl)c3)CC2)cc1NCCN1CCOCC1	1.7%	5.7%	2.8	i	i	-10.5
Cc1cc(C(=O)O)ccc1-c1ccc(/C=C2\NC(=O)N(Cc3ccccc3Cl)C2=O)o1	?	2.31µM*	-3.1	i	i	28.7
